The values that follow come from PubChem BioAssay AID720700 (The Scripps Research Institute Molecular Screening Center, 2013).

What is called inhibition is the change of the read-out against control, counted positive when it falls.

The whole screen tested about 370,000 compounds, of which about 3,100 (0.84%) were called active. The list comes from a sample in which actives are over-represented; it also holds similar structures and randomly drawn compounds. Values without a mark were called inactive. Cut-off read from the data, not from the text of the source: active = inhibition above about 9.5%; inactive = the rest.

Chain of 1-phosphatidylinositol 4,5-bisphosphate phosphodiesterase gamma-1 (Homo sapiens) (P19174 whole entry, looked up): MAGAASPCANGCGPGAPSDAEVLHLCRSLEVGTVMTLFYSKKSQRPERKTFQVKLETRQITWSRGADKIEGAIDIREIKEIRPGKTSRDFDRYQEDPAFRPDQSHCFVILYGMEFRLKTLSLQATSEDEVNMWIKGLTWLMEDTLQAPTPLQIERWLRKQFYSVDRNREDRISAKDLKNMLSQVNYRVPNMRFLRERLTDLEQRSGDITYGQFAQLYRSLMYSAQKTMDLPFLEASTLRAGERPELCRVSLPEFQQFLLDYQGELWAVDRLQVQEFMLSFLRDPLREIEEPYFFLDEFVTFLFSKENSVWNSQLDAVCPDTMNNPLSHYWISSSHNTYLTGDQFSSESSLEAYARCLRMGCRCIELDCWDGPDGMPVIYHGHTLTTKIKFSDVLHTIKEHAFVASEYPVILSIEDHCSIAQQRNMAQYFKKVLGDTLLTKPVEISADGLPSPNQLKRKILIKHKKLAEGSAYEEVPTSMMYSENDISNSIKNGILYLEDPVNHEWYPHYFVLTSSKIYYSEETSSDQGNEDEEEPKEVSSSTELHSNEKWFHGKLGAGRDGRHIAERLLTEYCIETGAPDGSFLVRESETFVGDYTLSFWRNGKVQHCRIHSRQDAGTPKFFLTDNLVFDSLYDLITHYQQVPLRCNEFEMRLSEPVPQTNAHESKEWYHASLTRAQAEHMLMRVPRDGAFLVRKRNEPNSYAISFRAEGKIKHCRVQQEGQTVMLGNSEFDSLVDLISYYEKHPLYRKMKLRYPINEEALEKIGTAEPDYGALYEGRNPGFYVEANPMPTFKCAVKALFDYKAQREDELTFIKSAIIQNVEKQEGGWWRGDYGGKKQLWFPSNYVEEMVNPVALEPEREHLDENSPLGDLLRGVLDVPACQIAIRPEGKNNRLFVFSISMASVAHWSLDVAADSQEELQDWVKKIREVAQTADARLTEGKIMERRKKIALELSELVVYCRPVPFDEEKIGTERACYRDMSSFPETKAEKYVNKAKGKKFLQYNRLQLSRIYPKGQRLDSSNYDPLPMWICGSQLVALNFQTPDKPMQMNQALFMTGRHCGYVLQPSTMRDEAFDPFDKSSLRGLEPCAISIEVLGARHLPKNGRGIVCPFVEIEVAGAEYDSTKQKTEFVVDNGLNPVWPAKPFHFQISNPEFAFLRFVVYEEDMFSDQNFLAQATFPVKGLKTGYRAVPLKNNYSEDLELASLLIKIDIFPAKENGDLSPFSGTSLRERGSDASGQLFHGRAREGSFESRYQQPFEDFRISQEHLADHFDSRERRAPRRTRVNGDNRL

The test has as its target 1-phosphatidylinositol 4,5-bisphosphate phosphodiesterase gamma-1 (Homo sapiens) (UniProt P19174). The test can be described thus: blockers of human PLCG1 activity – biochemical, fluorescence, purified enzyme, primary screen (AID 720700). To be noted: purified PLC-gamma1, fluorogenic substrate, at 12.2 µM, stronger effect = higher value.
With `O=C(CCCCCN1C(=O)C2C3C=CC(C3)C2C1=O)Nc1ccccn1` (stereo not given), the inhibition is 1.47%.

As for `O=C1CC(c2ccc3c(c2)OCO3)N=C2N(CC3CC3)C/C(=C/c3ccccc3)N12` (stereo not given), the inhibition is -5.26%.

In the case of `CN(C)[C@H]1CCN(c2cccc3c2S(=O)(=O)N2CC[C@H](C2)O3)C1`, the inhibition is 1.23%.

`Cc1ccc(Cn2ccc(NC(=O)C3C4CCC(C4)C3C(=O)O)n2)cc1` (stereo not given): the inhibition was 9.61% (active).

Consider `CCOc1cc2[nH]c(=S)n(Cc3ccc(C(=O)N4CCN(C)CC4)cc3)c(=O)c2cc1OCC`, for which the inhibition is -0.53%.

With `COc1ccc(C(=O)OCCN2CCN(C3CN(Cc4cn(Cc5ccccc5F)nn4)S(=O)(=O)C3)CC2)cc1OC` (stereo not given), the inhibition was -0.1%.

Consider `COC(=O)[C@H](C(C)C)N(CCCc1cn(Cc2ccccc2)nn1)S(=O)(=O)c1ccc(F)cc1Br`, for which the inhibition was 0.35%.

With `CN(CC(=O)NC1CCCCC1)S(=O)(=O)c1cccc2cccnc12`, the inhibition is -1.31%.

With `Cc1ccc(C=O)c([B-](F)(F)F)c1`, the inhibition is 9.66% (active).

For `O=C(OCC(=O)N1CCN(c2ccccc2)CC1)c1ccc([N+](=O)[O-])s1`, the inhibition is -1.31%.

On to `C=CCN1[C@@H](Cc2ccccc2)COc2cccc(N3CCSCC3)c2S1(=O)=O`, for which the inhibition was 1.11%.

As to `Cc1ccc(C)c(N2CCN(S(=O)(=O)c3c(C)[nH]c(C)c3C(=O)N3CCCC3)CC2)c1`, the inhibition was 17% (active).

`Cc1cc(NC(=O)c2ccccc2C)no1`: the inhibition was 3.09%.

As for `CN(C(=O)c1cccc(NC(=O)Cc2cccc(NC(=O)C3CCCN(C(=O)C4CC4)C3)c2)c1)C1CCC1` (stereo not given), the inhibition is 0.32%.

As to `O=C(CSc1nnc(-c2ccccn2)n1-c1ccccc1)Nc1ccc2cn[nH]c2c1`, the inhibition is 3.11%.

Consider `CC(=O)Cn1cnc2c(cnn2-c2ccccc2)c1=O`, for which the inhibition is 0.74%.

With `CSc1ccccc1NC(=O)Cc1ccc(Br)cc1`, the inhibition is 3.58%.

On to `CCCCNc1ccc(C(=O)Nc2cccc(C)n2)cc1[N+](=O)[O-]`, for which the inhibition is 16.8% (active).

Turning to `COc1ccc(NC(=O)N2CCCC2C(=O)NCc2ccccc2Cl)cc1` (stereo not given), the inhibition is -0.63%.

`Cc1ccc(Cn2cc(CN3[C@@H](C)COc4cc(Br)ccc4S3(=O)=O)nn2)cc1`: the inhibition was 0.13%.

For the molecule `CCOc1ccc(-c2c(C)n([O-])c3c([n+]2=O)CCCC3)cc1`, the inhibition was -0.45%.

Consider `CC(=O)c1c(C)[nH]c(C(=O)OCC(=O)Nc2sc3c(c2C#N)CCCC3)c1C`, for which the inhibition is -7.9%.

`O=C(NCc1ccccc1)[C@@H]1CCCN1C(=O)[C@H]1CCCN1C(=O)c1cccc(Cl)c1`: the inhibition was 0.25%.

Consider `COc1ccc(C(=O)c2c(C)c(CCC#N)n3ccccc23)c(OC)c1`, for which the inhibition was -3.69%.

As to `CCOc1ccc(-n2c(SCC(=O)Nc3cc(C)c(NC(=O)c4ccccc4)cc3OC)nnc2-c2cccs2)cc1`, the inhibition was -10.9%.

In the case of `CCN(CC)Cc1cc(C(C)=O)ccc1O`, the inhibition was 3.56%.

As to `COc1ccc(-n2c(SCC(=O)Nc3ccc4c(c3)OCCO4)nnc2-c2ccc(Cl)cc2)cc1`, the inhibition was 2.18%.

As for `COc1ccc(C=C2CCC3C(CCCC34OCCO4)C2=O)cc1` (stereo not given), the inhibition was 3.51%.

For the molecule `C=C(C)C#CC(Cc1ccccc1)N(CC1CC1)/C(N)=N/C(=O)OCc1ccccc1` (stereo not given), the inhibition is -163%.

Consider `COC(=O)CC1CCc2cc(C)cc(C(CC(C)C)NC(=O)[C@H](CC(C)C)NC(=O)OCc3ccccc3)c2O1` (stereo not given in full), for which the inhibition is -1.26%.

On to `COc1ccc(CNC(=O)COC(=O)CCS(=O)(=O)c2ccc(C)cc2)cc1OC`, for which the inhibition is 0.41%.

Turning to `CCCCNC(=O)C[C@H]1C[C@@]2(C(=O)OC)C(=C[C@H](COCc3ccccc3)O[C@@H]2C)N(Cc2ccc(Cl)cc2Cl)C1=O`, the inhibition was 2.69%.

Turning to `O=C1CCC2(CCC(c3ccc(Cl)cc3)CC2)N1CCO` (stereo not given), the inhibition is 1.68%.

Consider `C=CCN1C(=O)[C@@H](CC(=O)NCCCCc2ccccc2)[C@]2(C(=O)OCC)CCCCC/C=C/12`, for which the inhibition is -0.06%.

On to `CCOC(=O)[C@]12CCCCC/C=C\1N(Cc1ccc(OC)cc1)C(=O)[C@H]2CC(=O)N1CCOCC1`, for which the inhibition is -0.42%.

Consider `O=C(CCNS(=O)(=O)c1ccc(Br)cc1)NCC1CCCO1` (stereo not given), for which the inhibition was 12.3% (active).

Consider `C[C@@H](NC(=O)c1ccccc1OCC(=O)Nc1ccc(I)cc1)C(=O)N(C)Cc1ccccc1`, for which the inhibition was -0.29%.

`CCOC(=O)CNC(=O)/C=C/c1c(Cl)cccc1Cl`: the inhibition was 0.18%.

On to `O=C(CN1CCOCC1)Nc1c(Cl)cc(Cl)cc1Cl`, for which the inhibition was 0.95%.

As for `COC(=O)[C@]12C[C@H](CC(=O)NCc3ccccc3)C(=O)N(Cc3ccccc3)C1=C[C@H](COCc1ccccc1)O[C@@H]2C`, the inhibition was 8.06%.

For `O=C1Nc2ccccc2OC1CC(=O)N1CCCCCCC1` (stereo not given), the inhibition was -0.62%.

As for `O=C(CSc1nnc(-c2ccccn2)n1-c1ccc(Cl)cc1)Nc1ccccc1-c1ccccc1`, the inhibition is 0.96%.

For `O=C(Nc1ccc(Br)cc1)C1CCC(=O)N1Cc1ccccc1Cl` (stereo not given), the inhibition was 9.91% (active).

As to `C=CCN(c1ccc(Cl)cc1)S(=O)(=O)c1cccc(C(=O)OCC(=O)N(C)C)c1`, the inhibition is 14% (active).

As to `O=C1c2ccccc2C(O)N1Cc1ccccc1Cl` (stereo not given), the inhibition was -1.89%.

On to `CCCCc1nc2ccccc2c(NC(=O)CN2CCN(C)CC2)c1CCC`, for which the inhibition is 31.4% (active).

`C=CCN(c1ccc(C(N)=O)cc1)S(C)(=O)=O`: the inhibition was 2.1%.

In the case of `O=C(c1cccc(N2CCCC2=O)c1)N1CCOCC1`, the inhibition is -4.42%.

`C/C(=N\NC(=O)c1cccc(N2CCCC2=O)c1)c1ccc(N)cc1`: the inhibition is 1.08%.

In the case of `CC1Oc2ccccc2N(Cc2cccnc2)C1=O` (stereo not given), the inhibition is 11% (active).

With `O=C(Nc1cc(F)cc(F)c1)OC1CCC12CCC(c1ccccc1)CC2` (stereo not given), the inhibition was 0%.

On to `CCOc1ccccc1NC(=O)C12CC3CC(C1)CC(c1ccc(C)cc1)(C3)C2`, for which the inhibition is 0.03%.

Turning to `O=C(c1ccncc1)N1CC[C@H]2[C@H](CCCN2Cc2ccc(F)cc2)C1`, the inhibition was 2.52%.

As to `COC(=O)c1ccc(C23CC4(C2)[C@H](CN(Cc2cccnc2)[C@@H]4c2ccccc2)C3c2ccc(Cl)nc2)cc1` (stereo not given in full), the inhibition was 2.06%.

Take `Cc1ccc(C(=O)NC2CCN(C(=O)N3CCOCC3)CC2)cc1`: the inhibition was 4.32%.

`COCCNc1nc(N)c([N+](=O)[O-])c(N2CCCCCC2)n1`: the inhibition was 7.3%.

Take `O=C(C1CCCN1S(=O)(=O)c1ccccc1)N1CCc2ccccc2C1` (stereo not given): the inhibition was -1.86%.

As to `COc1ccc(C(=O)CC(=O)c2ccc(C)cc2)c(O)c1`, the inhibition was -16%.

In the case of `CCn1c(SCC(C)=O)nc2sc3c(c2c1=O)CCCC3`, the inhibition was 10.1% (active).

Regarding `COC(=O)C1CN(CCc2ccccc2)CCS(=O)(=O)N1Cc1ccc(F)cc1` (stereo not given), the inhibition is 0.52%.

For the molecule `CCOC(=O)C1CCN(C(=O)c2ccccc2N(C)S(=O)(=O)c2ccccc2)CC1`, the inhibition was 12.6% (active).

For the molecule `COc1ccc(C(C)=O)cc1COC(=O)Cn1cnc2ccccc2c1=O`, the inhibition is 5.51%.

Regarding `C=CCN1C(=O)[C@H](CC(=O)NCCCN2CCCC2=O)[C@@]2(C(=O)OCC)CCCC=C12`, the inhibition is -1.95%.

As to `COC(=O)c1ccc(CSc2nnc(N)s2)o1`, the inhibition is -0.29%.

With `COc1cccc(N2CCN(CC(=O)N(C)Cc3ccc(F)cc3)CC2)c1`, the inhibition was 0.54%.

Regarding `COc1ccc(-c2cc(-c3nnc(SCC(=O)Nc4cccc5ccccc45)n3N)[nH]n2)cc1`, the inhibition is -0.07%.

In the case of `CCc1c(C)n([O-])c2c([n+]1=O)CCCCC2`, the inhibition is 11% (active).

As to `COc1ccc(C(N)c2csc(NC(=O)Nc3cccc(C(F)(F)F)c3)n2)cc1` (stereo not given), the inhibition is 14.7% (active).

Regarding `CCOc1ccc(-n2c(SCC(=O)Nc3cc(C)c(NC(=O)c4ccccc4)cc3OC)nnc2-c2cccc(Cl)c2)cc1`, the inhibition is -13.8%.

Regarding `Cc1ccc(-n2ncc3c2CC(C)(C)CC3NC(=O)Cc2c(C)noc2C)cc1` (stereo not given), the inhibition was 0.61%.
